# Reference: PubChem BioAssay AID1159580 (chemical genetic matrix, 2015)
# About 2,000 (36%) of roughly 5,500 compounds were called active. Another 18% or so got no clear call; they are omitted. The list shows a part of the results. Unmarked numbers belong to inactive results. Cut-off read from the data, not from the text of the source: active = normalized growth mostly below about 0.91 (no sharp cut-off); inconclusive = no clear call, values can overlap the other calls; inactive = mostly above about 0.92.
# Assay: chemical genetic growth profiling, strain panel (AID 1159580);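 note: tested at 20 µM; growth read once vehicle control cultures reached saturation at 30 °C; 1 = growth at the plate median or of vehicle wells; lower values mean less growth of the strain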
# Conditions: S. cerevisiae deletion strains, growth OD
smiles,measurement,setting,value
CC(=O)ON=C1c2cc([N+](=O)[O-])ccc2-c2ccc([N+](=O)[O-])cc21,normalized growth,"locus YAR019C, strain CDC15, hits give low values",0.948
same,normalized growth,"locus YBL105C, strain PKC1, hits give low values",0.942
same,normalized growth,"locus YBR135W, strain CKS1, hits give low values",0.949
same,normalized growth,"locus YBR136W, strain MEC1, hits give low values",0.939
same,normalized growth,"locus YBR160W, strain CDC28, hits give low values",0.955
same,normalized growth,"locus YDL017W, strain CDC7, hits give low values",0.954
same,normalized growth,"locus YDL028C, strain MPS1, hits give low values",0.933
same,normalized growth,"locus YDL101C, strain DUN1, hits give low values",0.963
same,normalized growth,"locus YDL108W, strain KIN28, hits give low values",0.937
same,normalized growth,"locus YDL132W, strain cdc53, hits give low values",0.971
same,normalized growth,"locus YDL214C, strain PRR2, hits give low values",0.85
same,normalized growth,"locus YDR052C, strain DBF4, hits give low values",0.953
same,normalized growth,"locus YDR054C, strain cdc34, hits give low values",0.942
same,normalized growth,"locus YDR226W, strain ADK1, hits give low values",0.983
same,normalized growth,"locus YDR477W, strain SNF1, hits give low values",0.729
same,normalized growth,"locus YER123W, strain YCK3, hits give low values",0.793
same,normalized growth,"locus YER133W, strain GLC7, hits give low values",0.867
same,normalized growth,"locus YFL009W, strain cdc4, hits give low values",0.966
same,normalized growth,"locus YFL029C, strain CAK1, hits give low values",0.948
same,normalized growth,"locus YFR003C, strain YPI1, hits give low values",0.935
same,normalized growth,"locus YFR019W, strain FAB1, hits give low values",0.933
same,normalized growth,"locus YFR028C, strain CDC14, hits give low values",0.963
same,normalized growth,"locus YGR040W, strain KSS1, hits give low values",0.702
same,normalized growth,"locus YGR052W, strain FMP48, hits give low values",0.793
same,normalized growth,"locus YGR092W, strain DBF2, hits give low values",0.426 (active)
same,normalized growth,"locus YHR030C, strain SLT2, hits give low values",0.788 (active)
same,normalized growth,"locus YHR079C, strain IRE1, hits give low values",0.825
same,normalized growth,"locus YHR082C, strain KSP1, hits give low values",0.796
same,normalized growth,"locus YHR205W, strain SCH9, hits give low values",0.858
same,normalized growth,"locus YIL147C, strain SLN1, hits give low values",0.93
same,normalized growth,"locus YJL095W, strain BCK1, hits give low values",0.778
same,normalized growth,"locus YJL128C, strain PBS2, hits give low values",0.917
same,normalized growth,"locus YJL157C, strain FAR1, hits give low values",0.835
same,normalized growth,"locus YJR016C, strain ILV3, hits give low values",0.939
same,normalized growth,"locus YJR066W, strain TOR1 (second series), hits give low values",0.682
same,normalized growth,"locus YJR066W, strain TOR1, hits give low values",0.76
same,normalized growth,"locus YKL048C, strain ELM1, hits give low values",0.892
same,normalized growth,"locus YKL067W, strain YNK1, hits give low values",0.864
same,normalized growth,"locus YKL101W, strain HSL1, hits give low values",0.761
same,normalized growth,"locus YKL193C, strain SDS22, hits give low values",0.945
same,normalized growth,"locus YKL203C, strain TOR2, hits give low values",0.843
same,normalized growth,"locus YLR113W, strain HOG1, hits give low values",0.789 (active)
same,normalized growth,"locus YLR133W, strain CKI1, hits give low values",0.879
same,normalized growth,"locus YLR403W, strain SFP1, hits give low values",0.776
same,normalized growth,"locus YML070W, strain DAK1, hits give low values",0.852
same,normalized growth,"locus YMR001C, strain CDC5, hits give low values",0.942
same,normalized growth,"locus YMR205C, strain PFK2 (second series), hits give low values",0.865
same,normalized growth,"locus YMR277W, strain FCP1, hits give low values",0.936
same,normalized growth,"locus YNL006W, strain LST8, hits give low values",0.953
same,normalized growth,"locus YNL020C, strain ARK1, hits give low values",0.836
same,normalized growth,"locus YNL161W, strain CBK1, hits give low values",0.952
same,normalized growth,"locus YNL183C, strain NPR1, hits give low values",0.745
same,normalized growth,"locus YNL207W, strain RIO2, hits give low values",0.93
same,normalized growth,"locus YNL222W, strain SSU72, hits give low values",0.939
same,normalized growth,"locus YNL307C, strain MCK1 (second series), hits give low values",0.691
same,normalized growth,"locus YOL078W, strain AVO1, hits give low values",0.95
same,normalized growth,"locus YOL136C, strain PFK27, hits give low values",0.866
same,normalized growth,"locus YOR061W, strain CKA2, hits give low values",0.751
same,normalized growth,"locus YOR119C, strain RIO1, hits give low values",0.817
same,normalized growth,"locus YOR231W, strain MKK1, hits give low values",0.848
same,normalized growth,"locus YOR329C, strain SCD5, hits give low values",0.942
same,normalized growth,"locus YPL031C, strain PHO85, hits give low values",0.701
same,normalized growth,"locus YPL153C, strain RAD53, hits give low values",0.724
same,normalized growth,"locus YPL204W, strain HRR25, hits give low values",0.749
same,normalized growth,"locus YPL209C, strain IPL1, hits give low values",0.948
same,normalized growth,"locus YPL256C, strain CLN2, hits give low values",0.891
same,normalized growth,"locus YPR025C, strain CCL1, hits give low values",0.947
same,normalized growth,"locus YPR106W, strain ISR1, hits give low values",0.964
same,normalized growth,"locus YPR111W, strain DBF20, hits give low values",0.957
same,normalized growth,"strain NNK1, hits give low values",0.944
same,normalized growth,"strain TSCII, hits give low values",0.943
